Measurements reported in ChEMBL document CHEMBL3988442, “University of Dundee, Small-Polar-MMV Screening Library” (2021).
The campaign covered roughly 48,000 compounds. About 13,000 (27%) showed an effect of 50% or more. This is one part of the list.

tested on: Wolbachia pipientis; experiment: Anti-Wolbachia Cell-Based Screen; format: functional; set-up: scale not given: in the data most compounds retested in dose-response had high values; settings: 5 µM

Row | Structure (SMILES) | Percent Effect [%]
1 | O=C(c1ccccc1C(F)(F)F)N1C[C@@H](CN2CCOCC2)[C@@H](CO)C1 | -0.09435
2 | c1coc(CN2CCc3onc(Cn4ccnc4)c3C2)c1 | -8.337
3 | COc1ccccc1C(O)CNC(=O)NCc1cccnc1OC (stereo unspecified) | -5.086
4 | O=C(CN1CC(n2cccn2)C1)NCCc1ccc(F)cc1 | 97.63
5 | CC(C)N(CCNC(=O)N1CCCC(N(C)C)C1)C1CC1 (stereo unspecified) | 3.264
6 | O=C(Cn1cnc2cc3c(cc21)OCCCO3)NC1CCCCC1 | 96.56
7 | CCCNC(=O)COc1cccc(-c2nc(C(C)C)no2)c1 | 120.4
8 | CC(=O)NC(C)C(=O)N(Cc1ccc(C)c(C)c1)C1CC1 (stereo unspecified) | -3.122
9 | O=C(COc1cccc(Br)c1)N1CCN(c2nccs2)CC1 | 20.8
10 | COCCNC(=O)C1CN(Cc2ccncc2)Cc2ccnn2C1.O=C(O)C(F)(F)F.O=C(O)C(F)(F)F.O=C(O)C(F)(F)F (stereo unspecified) | 13.9
11 | CN(CCO)Cc1nnc(C2CCN(C(=O)C(C)(C)C)CC2)n1C | 1.717
12 | O=C(O)C(F)(F)F.O=C(O)C(F)(F)F.c1cc(CN2CC[C@H]3CO[C@H](CN4CCOCC4)[C@H]3C2)cs1 | 117.2
13 | CCN1C(=O)CCC12CCN(S(=O)(=O)c1ccc(C#N)cc1)CC2 | 5.403
14 | N#Cc1ccc(CNC(=O)NC2CCN(c3ncccn3)CC2)cc1 | 5.422
15 | O=C(O)C(F)(F)F.O=C(O)C(F)(F)F.c1csc(CN2CCCC3(COCCN(Cc4c[nH]nn4)C3)C2)c1 (stereo unspecified) | -6.971
16 | CCOc1ccc(C(=O)N2CCN(c3nccn3C)CC2)cc1.Cl | 123.5
17 | Cc1cnc(N2C[C@@H]3[C@@H](C(=O)NC(C)C)CCS(=O)(=O)[C@@H]3C2)nc1 | -24.89
18 | CC[C@@]1(O)CCN(C(=O)CN(C)Cc2ccc(F)cc2)C[C@H]1O | -15.44
19 | CC(C)(N)CN1CCC(c2nnc(CN3CCCC3)n2C2CC2)CC1 | -7.57
20 | O=c1[nH][nH]cc1-c1ccnc(NCCc2ccc(F)cc2)n1 | 99.64
21 | Cc1n[nH]c(C)c1CCC(=O)NC1CCCN(c2ccccc2F)C1 (stereo unspecified) | -4.293
22 | O=C(c1cc[nH]n1)N1CCc2ncnc(NCc3ccccn3)c2CC1 | -6.382

Row | Structure (SMILES) | Percent Effect [%]
23 | CC(=O)NC(Cc1c[nH]c2cc(F)ccc12)C(=O)Nc1nonc1C (stereo unspecified) | -8.72
24 | COc1ccc(CN2CCCC2)cc1Oc1ccc(NC(C)=O)cc1 | -0.1715
25 | CCN1CCC(CC(=O)N2CCn3cccc3C2c2cccnc2)CC1 (stereo unspecified) | -1.172
26 | CSCCC(CO)NC(=O)c1sc(-c2ccccc2Cl)nc1C (stereo unspecified) | 13.6
27 | CCC1CN(Cc2nc(C(C)C)no2)CCC(=O)N1Cc1ccccc1 (stereo unspecified) | 11.67
28 | Cc1cccc(NC2CCN(C(=O)Nc3cc(F)cc(F)c3)CC2)n1 | -9.024
29 | O=S(=O)(Nc1cnn(C2CCOCC2)c1)c1c(F)cccc1F | -13.72
30 | CN(Cc1cc(C[C@@H]2C[C@H](N)C2(C)C)no1)c1ccccc1 | 4.71
31 | COc1cccc(N2CCC(CNC(=O)NCc3ccco3)C2)c1 (stereo unspecified) | 2.217
32 | O=S(=O)(Nc1ccon1)c1cc(Cl)cc2c1OCC2 | 4.815
33 | O=C(Nc1cnc(Oc2ccccc2F)nc1)C1CC1 | -9.559
34 | CCOc1cccc(NS(=O)(=O)c2cc(C)c(C(=O)O)s2)c1 | -3.705
35 | O=C(C(c1ccc(F)cc1)N1CCCCC1)N1CCn2cncc2C1 (stereo unspecified) | 7.503
36 | CN(Cc1cccnc1)CC1CCCN1c1cccnn1 (stereo unspecified) | -2.765
37 | Cn1c2c(c(=O)n1C)CN(S(=O)(=O)c1cccs1)CCC2 | -5.821
38 | Cc1ccc(C(=O)N2CCC3(CCN3Cc3ccc(F)cc3)C2)cn1.O=C(O)C(F)(F)F (stereo unspecified) | 111.6
39 | N#Cc1ccccc1N1CC2(CCCCN2CC2CC2)CC1=O.O=C(O)C(F)(F)F (stereo unspecified) | -5.23
40 | O=S1(=O)CCC(CNS(=O)(=O)N2CCc3ccccc3C2)C1 (stereo unspecified) | 5.684
41 | CCOc1ccc(CN(C)C2CCN(c3cc(C)nn3C)C2=O)cc1 (stereo unspecified) | -7.061
42 | COc1ccc(CC(=O)Nc2c(C)nc(N3CCCC3)nc2C)cc1 | 3.23
43 | CNc1cc(C)nc(N2CCC3(CC2)[C@H](O)C[C@@H]3OCCN(C)C)n1 | -28.04
44 | Cc1ccc(C(=O)O)cc1S(=O)(=O)Nc1nn(-c2ccccc2)cc1C | -18.22

Row | Structure (SMILES) | Percent Effect [%]
45 | N#CC(NC(=O)CCC(=O)NC1CCCC1)c1ccc(F)cc1F (stereo unspecified) | -15.9
46 | Cc1cccc(C)c1NCc1noc(C2CC2)n1 | -19.13
47 | CCc1c(C)nn(CCNC(=O)c2cc(C3CC3)n[nH]2)c1C | 1.187
48 | CC(=O)N1CC(C)CN(C(=O)c2cnccn2)c2ccccc21 (stereo unspecified) | 97.68
49 | O=C(O)C(F)(F)F.c1csc(CN2Cc3nccn3CC(Cn3cncn3)C2)c1 (stereo unspecified) | 90.09
50 | COCc1cnc2n1CCN(C(=O)c1cc3cc(Cl)ccc3o1)C2C (stereo unspecified) | 1.755
51 | CC1CN(C(=O)c2cnn(-c3ccccn3)c2C(C)C)CC(C)(C)O1 (stereo unspecified) | 3.589
52 | c1cnn(CC2CN(CC3CCCCC3)CCO2)c1 (stereo unspecified) | 102.2
53 | CCN(CC)Cc1nc2c(o1)CN(C(=O)c1ccncc1F)C2 | 11.31
54 | CCc1nc(CN(C)C2CCN(CCNS(=O)(=O)CC)C2)no1 (stereo unspecified) | 8.032
55 | CCN(CC)Cc1cc(=O)n2c(n1)CN(C(=O)c1ccnnc1)CCC2.O=C(O)C(F)(F)F | 96.84
56 | CS(=O)(=O)Cc1ccc(NC(=O)c2cccnc2)cc1F | 11.8
57 | CN(Cc1nnc(C2CC2)n1C)C1CCN(CCS(C)(=O)=O)C1 (stereo unspecified) | -20.16
58 | CCN(C(=O)CN(C)C(c1cccc(F)c1)c1ccccn1)C1CC1 (stereo unspecified) | 13.51
59 | CN(C)CCN1CC2(CCCN(c3ccc(Cl)cn3)C2)CCC1=O (stereo unspecified) | -8.264
60 | COC(=O)C1CCN(C(=O)CN2CCN(c3cccc(C)c3)CC2)CC1 | -8.309
61 | CO[C@@H]1CC[C@H]2[C@H]1OCCN2C(=O)c1ccco1 | -5.889
62 | CC(C)c1nnc(NC(=O)CSCc2cc(=O)n3ccccc3n2)s1 | 114.5
63 | O=C(O)C(F)(F)F.O=C1CO[C@@H]2CN(Cc3cccs3)C[C@H]2N1CC1CC1 | 3.643
64 | COCCC(=O)N1CC2(CCN(c3ccccc3)C2)C1 | -36.12
65 | Cc1cc(CC(=O)NCC(O)c2ccc(OC(F)F)cc2)n[nH]1 (stereo unspecified) | -1.889
66 | COc1ccc(N2Cc3nc(=O)[nH]n3C2=O)cc1 | -10.45

Row | Structure (SMILES) | Percent Effect [%]
67 | O=C(Cc1cccs1)N1CC(c2nc(-c3cnccn3)no2)C1 | 16.37
68 | CCN(CC)CCNC(=O)CCc1c(C)nn(-c2cccc(Cl)c2)c1C | 114.7
69 | Cc1cc(C(=O)Nc2ccc(OCC3CCOCC3)cc2)[nH]n1 | 0.7277
70 | O=C(O)C(F)(F)F.O=C(c1ccccc1)N1CCC2(CCCN2c2ncccn2)CC1 | 93.81
71 | Cn1cnc(S(=O)(=O)NCC(C)(O)c2ccc3c(c2)OCO3)c1 (stereo unspecified) | -0.9964
72 | CCN(C(=O)c1nc2c(s1)CCCN2C)C(C)C | 108.3
73 | CS(=O)(=O)c1ccc(C(=O)N2CCCC(n3ccnc3)C2)cc1 (stereo unspecified) | 96.86
74 | CCn1nc(C)cc1C(=O)N1CCCN(CCCc2ccccc2)CC1 | 0.5946
75 | CC(=O)N1CCOCC(Cc2ccc3c(ccn3C)c2)C1 (stereo unspecified) | 138.8
76 | CNC(=O)c1cnc(/C=C/c2ccc(OC)c(O)c2)s1 | -1.59
77 | NC(=O)c1cccc(OCCC(=O)NC2CCc3c(F)cccc32)c1 (stereo unspecified) | 3.003
78 | CC(=O)N1CC[C@@H](N2CCN(C)CC2)[C@@H]1Cc1ccccc1 | -7.108
79 | COCC(=O)N1CCN(c2cc(C)nc(C3CCCN3C(C)=O)c2)CC1 (stereo unspecified) | 105.4
80 | Cc1nc(-c2cccc(N3CCC(N4CCCC4)CC3)c2)cs1 | -1.882
81 | Cc1ccc(C(=O)O)cc1-c1cccc2c1CCNC2 | 128.8
82 | Cc1nc(C(C)C)sc1C(=O)N1CCN(C2CCSCC2)CC1 | 90.05
83 | O=C(O)[C@@H]1CN(C(=O)c2ccc3nccnc3c2)C[C@H]1c1ccncc1 | -8.549
84 | O=c1cc(N2CCCCC2)cnn1C[C@H](O)CO | 78.69
85 | Cc1ccc(N2CCC(C(O)Cc3ccccc3)CC2)nn1 (stereo unspecified) | -17.42
86 | CC(CN1CCOCC1)OC(=O)c1cccc2cn[nH]c12 (stereo unspecified) | -3.971
87 | O=C(c1ccc(O)cn1)N1CCOC(Cc2cccc(C(F)(F)F)c2)C1 (stereo unspecified) | 9.036
88 | CN(C)C(=O)CSc1nnc(CCNC(=O)OC(C)(C)C)o1 | 15.65

Row | Structure (SMILES) | Percent Effect [%]
89 | Cc1ccccc1C(CC(=O)NCC(N)=O)c1ccccc1 (stereo unspecified) | -4.865
90 | Cc1ccc(CN2CCc3c(COCC4CC4)nn(C)c3C2)s1.O=C(O)C(F)(F)F | 115.6
91 | O=C1CO[C@H](c2ccc(NS(=O)(=O)c3ccccc3)cc2)[C@@H](CO)N1 | -4.896
92 | Cc1nn(CC(=O)O)c(C)c1NS(=O)(=O)c1cc2ccccc2s1 | 90.4
93 | CCc1nnsc1C(=O)N1CCCC(COc2ccc(F)cc2)C1 (stereo unspecified) | -1.511
94 | CCOC(=O)N1CCN(C(=O)c2sc(-c3ccccc3)nc2C)CC1 | -9.068
95 | Cc1nc(C2CCCN(c3ncc(Br)cn3)C2)no1 (stereo unspecified) | -7.201
96 | Fc1cccc(N2CCCC3(CN(Cc4ccco4)CCO3)C2)c1.O=C(O)C(F)(F)F.O=C(O)C(F)(F)F (stereo unspecified) | -7.933
97 | CN(C)C(=O)N1CCN(Cc2nc3ccccc3[nH]2)[C@H]2CS(=O)(=O)C[C@H]21 | -17.35
98 | C=C(C)CN1CCOC(Cn2cncn2)C1 (stereo unspecified) | -5.235
99 | COc1coc(CN2CCCC(CCc3ccccc3F)C2)cc1=O (stereo unspecified) | 19.37
100 | Cc1nc(CN2CCCN(CC(=O)N(C)C(C)(C)C#N)CC2)no1 | 10.3
101 | CNS(=O)(=O)c1cccc(CNC(=O)c2cc(C)no2)c1 | 131.9
102 | COc1ncc(CN2CCCC(c3[nH]ncc3S(C)(=O)=O)C2)cn1 (stereo unspecified) | 102.2
103 | O=C(O)C(F)(F)F.O=C1CC[C@]2(CC[C@@H](NC3CCOC3)CC2)N1Cc1ccccc1 (stereo partly specified) | -11.81
104 | COc1cccc(C(=O)Nc2ccc(OC3CCN(C)CC3)cc2)c1 | 16.42
105 | O=C1CCC[C@]2(CN(S(=O)(=O)C3CCCCC3)C[C@H]2c2cccnc2)N1 | 155.7
106 | Cc1ccc(CN(CC(=O)NCC2CCOC2)c2ccc(F)cc2)o1 (stereo unspecified) | -9.674
